Source: PubChem BioAssay AID2314 (National Center for Advancing Translational Sciences (NCATS), 2010)
In all, about 300,000 compounds went through this assay and about 37,000 (12%) were called active. Rule as the data show it: active = max response mostly above about 13% (no sharp cut-off); inactive = mostly below about 14%. The list comes from a sample in which actives are over-represented; it also holds similar structures and randomly drawn compounds.

Assay: Cycloheximide Counterscreen for Small Molecule Inhibitors of Shiga Toxin; also: read at 38.3 µM for the half of the compounds with a filed dose; 0% is about no effect
Conditions: cell reporter, cycloheximide protein synthesis inhibition counterscreen; active compounds read high

SMILES | max response
COc1cc(OC)nc(NC(=O)CCl)n1 | -2.63% (inactive)
O=C(NCCN1CCCC(O)C1)c1cc(COc2c(F)cccc2F)on1 (stereo not drawn) | 9.93% (inactive)
O=c1[nH]c(CSc2ccccc2)nc2c1oc1ccccc12 | -1.34% (inactive)
C[C@]1(C(=O)NCCc2c[nH]c3ccccc23)C=C[C@@H](Cc2ccccc2)N1C(=O)c1ccccc1 | 11.9% (inactive)
CC(=O)NC1C(Oc2ccc(C)cc2)OC2COC(c3ccco3)OC2C1O (stereo not drawn) | -5.51% (inactive)
COc1cc2ccccc2cc1C(=O)Nc1nc(C)c(C(C)=O)s1 | 33.8% (active)
CC(=O)[O][Sn]([c]1ccccc1)([c]1ccccc1)[c]1ccccc1 | -16.7% (inactive)
Cc1cnc(C(=O)N2CCCC(N3CCN(c4ccccc4F)CC3)C2)cn1 (stereo not drawn) | 7.17% (inactive)
COC(=O)CCc1sc(Nc2ccc(Br)cc2)nc1-c1ccc(OC)cc1 | 11.1% (inactive)
COc1cccc(CNC(=O)CCC2CCCN(C(=O)c3ccoc3C)C2)c1 (stereo not drawn) | 5.76% (inactive)
COC(=O)c1nn(-c2cccc(Cl)c2)ccc1=O | 4.96% (inactive)
Cc1cccc(N2Cc3ccccc3C2=NC(=O)c2ccc(Cl)nc2)c1 | 35.1% (active)
CCC(C)(C)C1CCC(=NNC(=O)c2ccc(Br)o2)CC1 (stereo not drawn) | 44.3% (active)
COc1ccc(/C=C2\SC(=S)N(CC(=O)NNC(=O)c3ccncc3)C2=O)cc1 | 5.86% (inactive)
COc1ccccc1-c1nc(C#N)c(N2CCC(C(N)=O)CC2)o1 | -3.17% (inactive)
CCOC(=O)c1ccccc1CN1C(=O)c2ccccc2S1(=O)=O | 0.941% (inactive)
CN1CCN(c2cc3c(cc2F)c(=O)c(C(=O)O)cn3CCF)CC1 | -3.38% (inactive)
Cc1nc(SCC(=O)Nc2cc(C)on2)c2c(C)c(C)sc2n1 | -2.36% (inactive)
O=C(Cn1cnc2c(cnn2-c2ccccc2)c1=O)NCc1ccccc1 | 20.7% (active)
CN1C=CC=C/C1=C1\SC(=S)N(Cc2ccccc2)C1=O | 3.74% (inactive)
O=C(CNC(=O)c1ccc(Br)o1)NCC1CCCO1 (stereo not drawn) | -2.05% (inactive)
COc1ccc(CC(=O)NC2CCSc3ccccc32)cc1OC (stereo not drawn) | 2.51% (inactive)
COc1ccc(CCNc2ncnc3c2nnn3Cc2ccccc2)cc1 | -1.82% (inactive)
O=C1N(Cc2ccc3c(c2)OCO3)c2ccccc2C1(O)c1c[nH]c2ccccc12 (stereo not drawn) | -2.27% (inactive)
Cc1cccc(C)c1NC(=O)C1CCCN1C(=O)OC(C)(C)C (stereo not drawn) | 6.96% (inactive)
O=C(CSc1nnc2n1CCCN2)c1ccccc1 | 38.3% (active)

SMILES | max response
COC(=O)C(C)C1Sc2ccccc2NC1=O (stereo not drawn) | -1.04% (inactive)
Cc1cc(NC(=O)Nc2ccccc2)n(-c2ccccc2)n1 | 18.1% (active)
CN1CCN(C(=O)/C(=C\c2ccc3c(c2)OCO3)NC(=O)c2cccs2)CC1 | -1.19% (inactive)
CCOc1ccc(C)cc1S(=O)(=O)NC1CCCCCC1 | -2.48% (inactive)
COc1cc(C(=O)NNC(=O)c2ccc(S(=O)(=O)N3CCCCC3)cc2)cc(OC)c1OC | -1.13% (inactive)
COC(=O)Cc1ccc(N(Cc2ccccc2F)S(=O)(=O)c2ccc(Br)cc2)cc1 | -4.43% (inactive)
Cc1cccc(-n2c(C)cc(/C=N/NC(N)=S)c2C)c1 | 9.86% (inactive)
O=C(NC(=O)c1ccccc1N1CCCCC1)Nc1ccc(Br)cc1 | -3.48% (inactive)
CCCCN(CC(=O)NC(C)(C)C)C(=O)C(=O)Nc1ccc2c(c1)OCCO2 | 5.6% (inactive)
O=C(CSCc1cccs1)N1CCCC1 | 31.1% (active)
O=C(c1ccc(N2CCOCC2)c([N+](=O)[O-])c1)N1CCN(S(=O)(=O)c2cccs2)CC1 | -2% (inactive)
O=C(CSc1nnc(-c2ccccc2)o1)N1CCOCC1 | -2.26% (inactive)
Cc1cccc(C)c1NC(=O)CNC(=O)Cc1ccc(Br)cc1 | -2.02% (inactive)
O=C(CCc1ccccc1)NNC(=O)COc1ccc(Cl)cc1 | 0.663% (inactive)
CCOC(=O)CNC(=O)/C(=C\c1ccc(F)cc1)NC(=O)c1ccccc1 | -0.456% (inactive)
C=CCN1C(=O)NC(=O)/C(=C/c2ccc(OCC(=O)Nc3ccc(C)cc3)cc2)C1=O | 14.5% (active)
CCCn1c(C(C)Nc2nc(-c3ccc(C)cc3)cs2)nc2cc(Cl)c(N3CCCCC3)cc21 (stereo not drawn) | -2.37% (inactive)
Cc1ccc(NC(=O)Nc2cccc(C(F)(F)F)c2)nc1 | 9.81% (inactive)
CN(C)S(=O)(=O)c1ccc(NC(=O)COC(=O)c2n[nH]c3ccccc23)cc1 | -0.614% (inactive)
CC(C)(C)Nc1c(N)c(=O)oc2ccccc12 | -1.31% (inactive)
CCOC(=O)C1C(c2ccc(OC)c(OC)c2)c2c([nH][nH]c2=O)CC1(C)O (stereo not drawn) | -1.55% (inactive)
O=C(NC1=NCCS1)[C@H](Cc1ccccc1)N1C(=O)c2ccccc2C1=O | -2.74% (inactive)
O=C(COc1ccc(Cl)cc1)Nc1ccccc1CO | 19.6% (active)
CCOc1ccccc1-c1cc(C(=O)N/N=C(\C)c2cccnc2)c2ccccc2n1 | -1.08% (inactive)
O=C(NCCCN1CCOCC1)c1cc(-c2ccccc2F)no1 | 28% (active)
O=C(C(Cc1ccccc1)n1cccc1)N1CCN(C2CCCCC2)CC1 (stereo not drawn) | -4.26% (inactive)

SMILES | max response
CCOC(=O)C1Sc2[nH]c(=O)sc2C(c2ccc(Cl)cc2)C1C(=O)OCC (stereo not drawn) | -1.02% (inactive)
CCOc1cc(/C=C2/N=C(c3ccc(C(C)(C)C)cc3)OC2=O)cc(Cl)c1OS(C)(=O)=O | -4.6% (inactive)
O=C(COC(=O)c1ccccc1C(=O)c1ccccc1)c1ccco1 | 8.15% (inactive)
CCCOc1cccc(C(=O)Nc2ccccc2C(=O)N2CCN(C)CC2)c1 | -0.829% (inactive)
c1ccc(Cc2ccc(OCCn3ccnc3)cc2)cc1 | 12% (inactive)
Cc1oc(-c2ccccc2F)nc1CS(=O)CC(=O)NCCN1CCCCC1C (stereo not drawn) | -6.49% (inactive)
Cc1ccc2c(c1)N(CC(=O)N1CCC(O)CC1)C(=O)CO2 | -1.82% (inactive)
C=CCNC(=S)N1CCN(CCN=Cc2c(C)[nH]n(-c3ccc([N+](=O)[O-])cc3)c2=O)CC1 | -1.17% (inactive)
O=C(Cc1ccc(Br)cc1)NCCN1CCOCC1 | -13% (inactive)
COc1ccc(Cc2cc(-c3ccc(F)cc3)n[nH]c2=O)cc1 | 16.2% (active)
Cn1c(=O)c2c(nc(OCc3cccnc3)n2Cc2ccccc2)n(C)c1=O | 14.9% (active)
CN1CCN(S(=O)(=O)c2cccc(C(=O)N3CCc4ccccc43)c2)CC1 | -1.65% (inactive)
CCN(CC)S(=O)(=O)c1cccc(C(=O)NCC(=O)OCC(=O)NCc2ccccc2)c1 | -1.61% (inactive)
CCSc1nc(O)c(C(c2cccc(OC)c2)c2c(O)nc(SCC)[nH]c2=O)c(=O)[nH]1 | 4% (inactive)
O=C(CS(=O)(=O)c1ccccc1)Nc1ccc(S(=O)(=O)Nc2ccccn2)cc1 | -1.21% (inactive)
COc1ccc(CNC(=O)COc2cccnc2[N+](=O)[O-])cc1 | -2.66% (inactive)
CN(C)c1nc(N)nc(CSc2ccccn2)n1 | 21.5% (active)
COc1ccc(S(=O)(=O)N(C)CC(=O)Nc2ccc3c(c2)OCCO3)cc1OC | 18.2% (active)
Cc1nc(N2CCOCC2)c2c(C)c(C(=O)Nc3ccc(C(F)(F)F)cc3)sc2n1 | -1.52% (inactive)
CC1CC(C)CN(C(=O)CCNC(=O)Cn2cnc3ccccc3c2=O)C1 (stereo not drawn) | -4.79% (inactive)
COc1ccc(OC)c(S(=O)(=O)N(C)CC(=O)N2CCN(c3ccccc3)CC2)c1 | 6.23% (inactive)
CC(=O)Cc1nsc(NC(=O)c2ccc(COc3ccc(C)cc3)o2)n1 | 4.45% (inactive)
CC(C)c1nc2cc(C(=O)NC(C)c3cnn(C)c3)ccc2o1 (stereo not drawn) | 16.9% (active)
FC(F)Oc1ccccc1C1CC(c2ccc(Br)s2)Nc2ncnn21 (stereo not drawn) | -4.82% (inactive)
CCn1c(SCc2ccccc2)nc2c(c1=O)SCC2 | -1.78% (inactive)
Cc1cccc(NC(=O)C2CCCN(C(=O)Nc3ccc(F)cc3)C2)c1C (stereo not drawn) | -3.65% (inactive)

SMILES | max response
COc1cc2cc(C(=O)N/N=C/c3cccc(OC)c3OC)[nH]c2cc1OC | 0.0255% (inactive)
O=C(CN1CCN(c2ccccn2)CC1)Nc1ccc(Br)cc1 | -4.91% (inactive)
S=C(NCc1ccc2c(c1)OCO2)NCc1ccco1 | 28.4% (active)
CC1(C)SC2c3ccccc3C(=O)N2[C@@H]1C(=O)NCc1ccco1 (stereo partly drawn) | -2.7% (inactive)
COc1ccc(C(=O)OCC(=O)NCC2CCCO2)cc1[N+](=O)[O-] (stereo not drawn) | 0.371% (inactive)
COc1ccccc1/C=C/C(=O)NC1CC2CCC1C2 (stereo not drawn) | 14.3% (active)
COC(=O)c1cc(S(=O)(=O)NCC2CCN(Cc3ccc(Cl)cc3)CC2)cn1C | -2.79% (inactive)
Cc1ccccc1NC(=O)c1ccccc1 | 15.4% (active)
COc1ccc(S(=O)(=O)N/N=C\c2ccc(OC)c(COc3ccc(C)cc3[N+](=O)[O-])c2)cc1 | -1.1% (inactive)
CCN(C(=O)Cc1nc(N)n[nH]1)C1(C(=O)Nc2ccccc2)CCCCC1 | -6.07% (inactive)
CCOC(=O)CSc1nnc(CNc2nc(-c3ccccc3)cs2)n1C | -0.673% (inactive)
O=C1C2CCCN2C(=O)N1CCCCN1CCN(c2cccc(C(F)(F)F)c2)CC1 (stereo not drawn) | -0.302% (inactive)
O=C(Nc1ccccc1N1CCOCC1)c1csc2c1CCCC2 | 8.7% (inactive)
Cc1ccccc1N1CCN(C2CCCN(C(=O)c3cn4c(C)cccc4n3)C2)CC1 (stereo not drawn) | -1.34% (inactive)
COC(=O)C1=C(C)N(c2ccc(C)cc2)/C(=C/c2ccc(O)cc2)C1=O | -3.37% (inactive)
O=C(CN1CCOCC1)N1CCCc2c1c(=O)oc1ccc(OCc3ccccc3)cc21 | -7.12% (inactive)
CCOC(=O)c1ccc(-c2ccc(C(=O)Nc3cccnc3)o2)cc1 | 32.1% (active)
Cc1ccc(NC(=O)Cn2nnc(C(=O)NCc3ccco3)c2N)c(C)c1 | 9.89% (inactive)
CCCSc1nsc(N)n1 | 22.8% (active)
CCOC(=O)C1CCN(C(=O)CN2C(=O)c3cccnc3Oc3ccc(C)cc32)CC1 | -3.81% (inactive)
C/C=N/NC(=O)CCCC(=O)N/N=C/C | -6.46% (inactive)
O=C(CNC(=O)c1ccc(-c2ccccc2)cc1)OCc1ccc(Cl)cc1 | -0.931% (inactive)
COc1ccc(CNC(=O)c2ccc3oc(C(C)C)nc3c2)cc1 | 43.8% (active)
Cc1ccc(NC2CCCN(C(=O)CCc3cn[nH]c3)C2)cc1C (stereo not drawn) | 2.58% (inactive)
CCCC1(C(=O)OCC)NC(c2ccc(N(C)C)cc2)C2C(=O)N(c3ccc4c(c3)OCCO4)C(=O)C21 (stereo not drawn) | -5.79% (inactive)
